Reference: ChEMBL document CHEMBL1201862, “PubChem BioAssay data set” (2004)

Organism: Mus musculus
Test: Confirmation Concentration-Response Assay for Epigenetic Modulators.
Assay type: functional; call rule not given here

SMILES | Potency
COc1cccc(C(=O)NC(c2ccco2)c2cc(Cl)c3cccnc3c2O)c1 (centres undefined) | 77.1 µM (active)
CC(C)C(=O)NC(c1ccc(Cl)cc1Cl)c1ccc2cccnc2c1O (centres undefined) | 73.2 µM (active)
COc1ccc(C)cc1/N=N/c1ccc(O)c2ncccc12 | 77.1 µM (active)
CC(C)C(=O)NC(c1ccco1)c1cc(Cl)c2cccnc2c1O (centres undefined) | 341 µM (active)
